APE1 inh-1: APE1 (human) endonuclease inhibition; P27695; recombinant APE1, TAMRA/BHQ-2 abasic DNA cleavage fluorescence; Potency, µM (highest dose often 65.8 µM), for the others: at the highest dose activity change, negative = inhibition, actives largely listed as inhibitors; hit rate 0.35% among 350,000;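 further: plate controls were vehicle for no effect and reference inhibitor for full effect; nearly all actives have a fitted effect of over 55% in size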
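APE1 at 0.75 nM preincubated 15 min at room temperature with compound. Reaction then started with 50 nM double-stranded THF-abasic substrate labelled with TAMRA/BHQ-2, and 525/598 nm fluorescence read kinetically. Activity taken as third-minus-first read difference, normalized to DMSO and NSC13755 controls.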
BLM inh-1: inhibitors of human Bloom syndrome helicase BLM. recombinant BLM DNA unwinding, fluorescence dequenching. Potency, µM (highest dose often 56.1 µM), for the others: at the top dose activity change, negative = inhibition, actives largely listed as inhibitors. hit rate 0.2% among 350,000. AID 2528;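 further: plate controls were vehicle for no effect and no enzyme for full effect; nearly all actives have a fitted effect of over 35% in size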
TDP1 inh: TDP1 (human) enzyme inhibition; Q9NUW8; recombinant TDP1, AlphaScreen DNA substrate cleavage; Potency, µM (top dose mostly 130 µM), inactives show at the top dose activity change, negative = inhibition, hits mostly inhibitors; hit rate 0.28% among 350,000; AID 485290; further: on the % scale 0 is the no-effect control and ±100 the full control effect; nearly all actives have a fitted effect of over 40% in size
Target sequence (Q9NUW8 whole entry, looked up): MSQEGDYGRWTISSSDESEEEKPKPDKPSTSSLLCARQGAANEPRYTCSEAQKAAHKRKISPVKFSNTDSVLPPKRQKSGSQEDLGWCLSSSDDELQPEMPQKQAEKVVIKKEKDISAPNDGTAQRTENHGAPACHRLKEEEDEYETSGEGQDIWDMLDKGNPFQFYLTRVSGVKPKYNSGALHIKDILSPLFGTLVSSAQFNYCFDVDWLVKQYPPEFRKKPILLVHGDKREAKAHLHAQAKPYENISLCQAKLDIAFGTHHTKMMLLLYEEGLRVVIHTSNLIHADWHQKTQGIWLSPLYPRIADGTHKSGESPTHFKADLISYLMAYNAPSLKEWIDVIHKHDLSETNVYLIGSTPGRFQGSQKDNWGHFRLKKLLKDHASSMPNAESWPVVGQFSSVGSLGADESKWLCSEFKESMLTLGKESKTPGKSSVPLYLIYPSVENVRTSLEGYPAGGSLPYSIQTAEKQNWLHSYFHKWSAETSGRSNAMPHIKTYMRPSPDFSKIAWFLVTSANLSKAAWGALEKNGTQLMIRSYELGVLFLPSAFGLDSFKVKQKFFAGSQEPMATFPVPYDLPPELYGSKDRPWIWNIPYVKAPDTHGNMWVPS
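Steps: enzyme plus compound, 15 min RT; add biotin/phosphotyrosine-FITC oligonucleotide (15 nM final), react 5 min; add donor/acceptor beads (10 ug/ml final), 10 min; read AlphaScreen. Tdp1 at 1 nM final.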
RECQ1 helicase: blocks DNA unwinding by human RECQ1; P46063; RECQ1 DNA unwinding, red fluorescence kinetic read; Potency, µM (doses to about 57.3 µM), inactives show at the highest dose activity, negative = inhibition, usual class: inhibitors; hit rate 0.54% among 240,000; AID 2549;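 further: plate controls were vehicle for no effect and no enzyme for full effect; nearly all actives have a fitted effect of over 30% in size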
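50 nM RECQ1T1 preincubated 15 min with compound in Tris pH 8.0 buffer with MgCl2, DTT, Tween-20 and 2.5 ug/ml poly(dI-dC); started with 200 nM TAMRA/BHQ-2 forked duplex and 2 mM ATP. Unwinding read as fluorescence (525/598 nm), two reads 2 h apart.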
FEN1 inh-1: blocks human flap endonuclease 1; hit rate 0.35% among 390,000; Potency, µM (doses to about 114 µM), for inactives: at the highest dose activity change, negative = inhibition, most hits filed as inhibitors; Recombinant FEN1 flap cleavage, fluorescence, 15 min; P39748; further: on the % scale 0 is the no-effect control and ±100 the full control effect; nearly all actives have a fitted effect of over 65% in size
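With each library titrated from low to high concentration, compounds met 10 nM FEN1 for 15 min at room temperature before 50 nM substrate was added; readings at 0 and 15 min fed four-parameter Hill curve fits.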
APE1 dye cs: displaces fluorescent dye from DNA, flagging APE1 artifacts | shares compounds with APE1 inh-1 | DNA fluorescent dye displacement counterscreen, fluorescence | Potency, µM (top dose mostly 28.5 µM), without a hit: at the highest dose activity change, negative = inhibition, actives largely listed as inhibitors | hit rate 7% among 480;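 further: loss of thiazole orange fluorescence as the dye is displaced from duplex DNA; 0% = ThO with dsDNA and no compound and -100% = ThO without dsDNA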
Endo IV inh: blocks E. coli endonuclease IV DNA cleavage | hit rate 4% among 560 | Potency, µM (titrated, usually from 27.1 µM), without a hit: top-dose activity change, negative = inhibition, actives largely listed as inhibitors | shares compounds with APE1 inh-1 | E. coli Endo IV, fluorogenic AP-site DNA cleavage;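 further: plate controls were uninhibited enzyme wells for no effect and no enzyme buffer wells for full effect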
APE1 inh-2: confirmation of inhibitors of human APE1 endonuclease | purified APE1, fluorogenic abasic-site DNA cleavage | hit rate 44% among 750 | Potency, µM (top dose mostly 57.1 µM), inactives show at the top dose activity change, negative = inhibition, hits mostly inhibitors | shares compounds with APE1 inh-1; further: on the % scale 0 is the no-effect control and ±100 the full control effect; nearly all actives have a fitted effect of over 30% in size
APE1 FP inh: displaces DNA from human APE1 in FP assay. shares compounds with APE1 inh-1. APE1 binding to TAMRA-labelled double-stranded DNA, fluorescence polarization displacement. Potency, µM (top dose mostly 28.5 µM), inactives show at the highest dose activity, negative = inhibition, most hits filed as inhibitors. hit rate 7% among 480; further: on the % scale 0 is the no-effect control and ±100 the full control effect
BLM inh-2: confirmation of inhibitors of human Bloom syndrome helicase BLM | shares compounds with BLM inh-1 | BLM DNA unwinding, fluorescence quenching, biochemical | Potency, µM, for inactives: max response, negative = inhibition, most hits filed as inhibitors | hit rate 40% among 220;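 further: strand separation dequenches TAMRA so unwinding raises red fluorescence; series mostly up to about 69 µM; on the % scale 0 is the no-effect control and ±100 the full control effect; nearly all actives have a fitted effect of over 45% in size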
RECQ1 inh conf: confirmation of human RECQ1 helicase inhibitors | Potency, µM (doses to about 229 µM), inactives show at the top dose activity change, negative = inhibition, usual class: inhibitors | RECQ1 helicase DNA unwinding, fluorescence | AID 2708 | shares compounds with RECQ1 helicase | hit rate 28% among 610; further: on the % scale 0 is the no-effect control and ±100 the full control effect; nearly all actives have a fitted effect of over 45% in size
RECQ1 ADP FP: counter-screen for RECQ1 inhibitors: ADP displacement | ADP fluorescence polarization displacement counterscreen | AID 2711 | hit rate 27% among 530 | Potency, µM (series often up to 228 µM), for inactives: at the top dose activity change, negative = inhibition, most hits filed as inhibitors | shares compounds with RECQ1 helicase; further: on the % scale 0 is the no-effect control and ±100 the full control effect; nearly all actives have a fitted effect of over 45% in size
FEN1 inh-2: FEN1 inhibition, cherry-pick retest. Potency, µM, hits mostly inhibitors. FEN1 flap cleavage, TAMRA/BHQ2 fluorogenic DNA substrate. shares compounds with FEN1 inh-1. AID 720498. hit rate 79% among 880; further: nearly all actives have a fitted effect of over 60% in size
Active calls of the source: *; ! = not confirmed by another sample; [ ] = dose if it differs, or a comment. In the library only some 0.92% were active in any assay of this set; here they are far more common. The call rests on the fitted dose curve; in most records, active means well fitted curve in the direction sought with a large enough effect; inconclusive means small, poorly fitted or top-dose-only effect, or another doubt; inactive means no such curve, though single readings can be large; an effect the other way counts as inactive or inconclusive. Potency means the concentration at half of the fitted maximal effect.

How did CCCCN1C(=O)/C(=C/C=C/c2ccco2)C(=O)NC1=S do in these assays?
APE1 inh-1: 32µM*; BLM inh-1: 41%; RECQ1 helicase: 14µM*; FEN1 inh-1: 25µM*; APE1 dye cs: 30%; Endo IV inh: 53%; APE1 inh-2: 14µM*; APE1 FP inh: 65%; FEN1 inh-2: 34*

What do the screens show for `CC(N)[C@H](O)c1ccc(O)c(O)c1` (stereo not given in full)?
APE1 inh-1: 1µM*; TDP1 inh: inconclusive; RECQ1 helicase: 6.3µM*; FEN1 inh-1: 14µM*; APE1 dye cs: -11%[57.1 µM]; Endo IV inh: 43%[57.1 µM]; APE1 inh-2: -6%; APE1 FP inh: -3%[57.1 µM]; RECQ1 inh conf: 31%; RECQ1 ADP FP: 13µM*

Results for O=c1c(O)c(-c2ccc(O)c(O)c2)oc2cc(O)cc(O)c12 ?
APE1 inh-1: 1.3µM*!; BLM inh-1: -14%; TDP1 inh: 15%[56.1 µM]; RECQ1 helicase: 1.8µM*!; FEN1 inh-1: 40µM*; Endo IV inh: -63%[57.1 µM]; APE1 inh-2: -37%; RECQ1 inh conf: inconclusive; RECQ1 ADP FP: 13µM*

How did C/C1=C/C(=O)O[C@@H]2C[C@@H](CC[C@H](C)/C=C\CC1)O[C@@](O)(C1CSC(=O)N1)C2 (stereo not given in full) do in these assays?
APE1 inh-1: -5%; BLM inh-1: -2%; TDP1 inh: 3%; RECQ1 helicase: 11%

Results for C[C@H](N)[C@H](O)c1ccc(O)c(O)c1 ?
APE1 inh-1: 0.79µM*; BLM inh-1: -18%[21.4 µM]; TDP1 inh: inconclusive; RECQ1 helicase: 1.8µM*; APE1 dye cs: 3%; Endo IV inh: 27%; APE1 inh-2: 6%[24.4 µM]; APE1 FP inh: -16%; RECQ1 inh conf: 28%[69.1 µM]; RECQ1 ADP FP: 11µM*

Results for c1ccoc1 ?
APE1 inh-1: -3%; TDP1 inh: 15%; RECQ1 helicase: -15%

What do the screens show for `COc1cc2c3cc1Oc1c(OC)c(OC)cc4c1[C@@H](Cc1ccc(OC(=O)c5ccc([N+](=O)[O-])cc5)c(c1)Oc1ccc(cc1)C[C@@H]3N(C)CC2)N(C)CC4`?
APE1 inh-1: -2%; BLM inh-1: 52%; TDP1 inh: 11%; RECQ1 helicase: 26%

What do the screens show for `CCCCn1c(NS(=O)(=O)c2ccccc2)c(C(=O)OCC)c2nc3ccccc3nc21`?
APE1 inh-1: 3%; BLM inh-1: 1.4µM*; TDP1 inh: 0%; RECQ1 helicase: -3%; FEN1 inh-1: -6%; BLM inh-2: -10%

Results for CS/C(N)=C(C#N)/C(C#N)=C(\N)SC ?
APE1 inh-1: 3%; BLM inh-1: 7%; TDP1 inh: 1%; RECQ1 helicase: inactive

How did Cc1c2ccncc2c(C)c2c1[nH]c1ccccc12 do in these assays?
APE1 inh-1: inconclusive; BLM inh-1: 124%; TDP1 inh: 50µM*; RECQ1 helicase: 4.5µM*!; FEN1 inh-1: 12µM*; Endo IV inh: 1µM*; APE1 inh-2: inconclusive; RECQ1 inh conf: inconclusive

What do the screens show for `c1nc[nH]n1`?
APE1 inh-1: 8%; TDP1 inh: 5%; RECQ1 helicase: -4%

How did C[C@@H](N)[C@@H](O)c1ccc(O)c(O)c1 do in these assays?
BLM inh-1: 1%; TDP1 inh: inconclusive; RECQ1 helicase: 2.5µM*; APE1 dye cs: 5%[57.1 µM]; Endo IV inh: 53%[57.1 µM]; APE1 inh-2: 2%; APE1 FP inh: -2%[57.1 µM]; RECQ1 inh conf: 26%; RECQ1 ADP FP: inconclusive

What do the screens show for `O=C1OC(=O)c2ccccc21`?
APE1 inh-1: 2%; TDP1 inh: 17%; RECQ1 helicase: 13%

Results for O=C(O)Cn1cc(/C=C2\C(=O)NC(=O)N(Cc3ccco3)C2=O)c2ccccc21 ?
APE1 inh-1: 7.9µM*; BLM inh-1: 77%; RECQ1 helicase: 14µM*; FEN1 inh-1: 79µM*; APE1 dye cs: inconclusive; Endo IV inh: 22%; APE1 inh-2: 11µM*; APE1 FP inh: -3%; FEN1 inh-2: 67*

Results for CCC12CCN(Cc3ccc(F)cc3)CC1Oc1c(O)cccc12 (stereo not given) ?
APE1 inh-1: 20%

Results for COc1ccc(CN2C(=O)NC(=O)/C(=C/c3ccoc3)C2=O)cc1 ?
APE1 inh-1: 8.9µM*; BLM inh-1: -20%; RECQ1 helicase: inconclusive; FEN1 inh-1: 22µM*; APE1 dye cs: 0%; Endo IV inh: -9%; APE1 inh-2: 4µM*; APE1 FP inh: inconclusive; FEN1 inh-2: 76*

Assay outcomes: PubChem, National Center for Advancing Translational Sciences (NCATS)
